Five compounds from ChEMBL document CHEMBL3988442, “University of Dundee, Small-Polar-MMV Screening Library” (2021) can be followed below.

For some assays here: Potency and affinity values are given separately.

What all share (design): scale not given: direction of the effect not stated beside the values
Experiment [1] concerns the target Protein translocase subunit SecA (Escherichia coli (strain K12)) (UniProt P10408). The experiment in a line: Assay to Identify E. coli SecA ATPase Inhibitors. The experiment is classed as functional. Conditions: 30 µM.
Experiment [2] has as its target T1, Ubiquitin-activating enzyme e1, putative (Leishmania donovani (strain BPK282A1)) (UniProt E9BSI1).
T1 sequence (whole entry): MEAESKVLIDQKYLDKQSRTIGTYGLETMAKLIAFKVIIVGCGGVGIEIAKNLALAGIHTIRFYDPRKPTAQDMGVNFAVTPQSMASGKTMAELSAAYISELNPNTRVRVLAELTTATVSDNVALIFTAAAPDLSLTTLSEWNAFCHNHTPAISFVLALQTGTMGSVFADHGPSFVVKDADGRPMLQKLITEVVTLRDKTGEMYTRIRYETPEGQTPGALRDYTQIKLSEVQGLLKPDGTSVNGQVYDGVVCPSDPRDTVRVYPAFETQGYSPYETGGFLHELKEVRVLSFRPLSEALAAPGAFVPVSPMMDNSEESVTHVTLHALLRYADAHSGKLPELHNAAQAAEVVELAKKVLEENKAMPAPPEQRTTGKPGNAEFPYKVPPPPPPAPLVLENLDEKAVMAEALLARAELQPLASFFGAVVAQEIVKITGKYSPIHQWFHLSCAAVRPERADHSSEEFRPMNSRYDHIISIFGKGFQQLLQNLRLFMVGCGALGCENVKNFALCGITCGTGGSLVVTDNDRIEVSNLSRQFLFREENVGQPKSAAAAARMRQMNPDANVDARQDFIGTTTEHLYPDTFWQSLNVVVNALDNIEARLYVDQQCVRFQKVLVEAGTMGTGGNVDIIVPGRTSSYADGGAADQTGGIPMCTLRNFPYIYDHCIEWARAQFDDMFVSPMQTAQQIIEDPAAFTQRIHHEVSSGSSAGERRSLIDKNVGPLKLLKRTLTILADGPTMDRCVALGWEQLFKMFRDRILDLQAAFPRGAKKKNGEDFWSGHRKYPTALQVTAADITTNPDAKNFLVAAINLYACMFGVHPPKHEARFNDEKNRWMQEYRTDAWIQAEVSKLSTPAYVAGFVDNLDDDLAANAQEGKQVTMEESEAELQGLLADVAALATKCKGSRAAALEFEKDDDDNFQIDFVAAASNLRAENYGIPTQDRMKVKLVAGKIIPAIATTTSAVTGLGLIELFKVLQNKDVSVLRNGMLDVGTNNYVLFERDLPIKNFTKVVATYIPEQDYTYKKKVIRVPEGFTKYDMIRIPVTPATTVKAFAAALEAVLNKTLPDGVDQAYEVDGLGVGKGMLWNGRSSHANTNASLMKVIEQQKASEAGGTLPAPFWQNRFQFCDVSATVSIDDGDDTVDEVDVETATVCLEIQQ
In words: Leishmania donovani Ubiquitin Activating Enzyme (LdE1). The experiment is classed as functional. The conditions noted are these: 30 µM.

Experiment [3] addresses T2, Aspartate--tRNA(Asp/Asn) ligase (Mycobacterium tuberculosis (strain ATCC 25618 / H37Rv)) (UniProt P9WFW3).
T2 sequence (whole entry): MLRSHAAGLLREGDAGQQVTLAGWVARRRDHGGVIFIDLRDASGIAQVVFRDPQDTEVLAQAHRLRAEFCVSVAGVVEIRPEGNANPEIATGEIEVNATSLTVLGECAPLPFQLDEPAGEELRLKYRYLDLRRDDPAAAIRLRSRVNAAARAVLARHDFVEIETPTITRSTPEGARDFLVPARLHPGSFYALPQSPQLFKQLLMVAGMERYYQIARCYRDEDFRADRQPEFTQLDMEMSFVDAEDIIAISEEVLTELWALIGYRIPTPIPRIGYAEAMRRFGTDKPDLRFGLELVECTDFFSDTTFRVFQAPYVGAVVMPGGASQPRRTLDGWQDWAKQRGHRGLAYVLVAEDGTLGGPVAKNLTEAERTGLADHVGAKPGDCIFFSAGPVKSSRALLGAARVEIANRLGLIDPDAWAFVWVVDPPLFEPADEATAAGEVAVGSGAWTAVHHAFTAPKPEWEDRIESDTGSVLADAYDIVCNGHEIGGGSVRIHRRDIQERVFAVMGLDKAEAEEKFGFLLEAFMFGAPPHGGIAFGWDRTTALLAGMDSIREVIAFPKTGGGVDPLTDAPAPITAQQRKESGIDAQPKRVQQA
In words: Assay for Asp RNA synthetase-1 from Mycobacterium tuberculosis. The experiment is classed as functional. Conditions: 30 µM.

Experiment [4] deals with AMP-activated protein kinase, AMPK (Homo sapiens) (UniProt P54646+O43741+P54619+Q9UGJ0+Q9Y478+Q13131+Q9UGI9). The experiment in a line: AMP-dependent Kinase enzyme assay. An in vitro enzyme assay that detects ADP turnover that is directly proportional to AMPK activity. This uses naive AMPK that is activated during the assay with MK-8722. The experiment is classed as functional. Conditions: 30 µM.

Experiment [5] addresses Sialic acid-binding Ig-like lectin 9 (Homo sapiens) (UniProt Q9Y336). The experiment in a line: Hs-Siglec9 ALPHAscreen SOP 20170721. The conditions noted are these: 10 µM. A general note: Bead proximity is the source of the signal in Alpha formats.
The next experiment has as its system Trypanosoma cruzi. In words: Trypanosoma cruzi phosphomannomutase and mannose-1-phosphate guanylyltransferase assay. It is filed as functional. Conditions: 10 µM.
Experiment [6] concerns the target T3, Arginase-2, mitochondrial (Homo sapiens) (UniProt P78540).
T3 sequence (whole entry): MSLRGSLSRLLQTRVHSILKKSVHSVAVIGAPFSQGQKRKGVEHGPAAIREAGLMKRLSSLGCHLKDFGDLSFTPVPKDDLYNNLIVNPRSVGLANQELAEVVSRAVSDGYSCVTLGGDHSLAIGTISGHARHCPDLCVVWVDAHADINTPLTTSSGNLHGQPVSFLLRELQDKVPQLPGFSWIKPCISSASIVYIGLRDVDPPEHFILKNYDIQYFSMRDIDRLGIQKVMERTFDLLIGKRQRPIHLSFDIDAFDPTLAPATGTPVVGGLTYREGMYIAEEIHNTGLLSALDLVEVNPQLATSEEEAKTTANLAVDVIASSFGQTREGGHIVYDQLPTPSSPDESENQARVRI
The experiment in a line: in vitro enzyme assay to detect the production of urea directly proportional to the activity of Arginase II. Also: in the data most compounds retested in dose-response had high values. It is filed as functional. The conditions noted are these: 33.3 µM.

Experiment [7] deals with T4, Proteasome subunit beta (Trypanosoma cruzi) (UniProt O96673).
T4 sequence (whole entry): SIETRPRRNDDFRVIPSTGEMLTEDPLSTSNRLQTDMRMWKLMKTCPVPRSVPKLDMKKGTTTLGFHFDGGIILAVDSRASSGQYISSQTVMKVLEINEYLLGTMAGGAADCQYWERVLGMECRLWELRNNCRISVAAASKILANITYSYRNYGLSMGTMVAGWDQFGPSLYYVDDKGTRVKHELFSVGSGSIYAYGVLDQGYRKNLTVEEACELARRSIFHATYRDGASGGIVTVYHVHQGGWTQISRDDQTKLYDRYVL
The experiment in a line: Trypanosoma cruzi proteasome chymotrypsin-like activity (TcProtChymo) assay. Also: in the data most compounds retested in dose-response had high values. The experiment is classed as functional. The conditions noted are these: 9.37 µM.

For another experiment, the species on record is Homo sapiens. The experiment in a line: To identify inhibition of the IFN signalling (Jak-Stat) pathway via expression of an eGFP reporter gene under the control of an IFN-stimulated response element (ISRE) containing MxA promoter. The experiment is classed as functional. The conditions noted are these: 30 µM. For orientation: Reporter assays use an easily measured gene product as a stand-in for the process of interest.

Experiment [8] has as its target Shiga toxin 2 (Escherichia coli O157:H7) (UniProt P09385+P09386). In words: E. coli 0.157:H7 Shiga Toxin SOP - stx2 screening assay. The experiment is classed as functional. Conditions: 30 µM.
In experiment [9] the target is T5, Tyrosyl-tRNA synthetase, putative (Trypanosoma cruzi (strain CL Brener)) (UniProt Q4DSP6).
T5 sequence (whole entry): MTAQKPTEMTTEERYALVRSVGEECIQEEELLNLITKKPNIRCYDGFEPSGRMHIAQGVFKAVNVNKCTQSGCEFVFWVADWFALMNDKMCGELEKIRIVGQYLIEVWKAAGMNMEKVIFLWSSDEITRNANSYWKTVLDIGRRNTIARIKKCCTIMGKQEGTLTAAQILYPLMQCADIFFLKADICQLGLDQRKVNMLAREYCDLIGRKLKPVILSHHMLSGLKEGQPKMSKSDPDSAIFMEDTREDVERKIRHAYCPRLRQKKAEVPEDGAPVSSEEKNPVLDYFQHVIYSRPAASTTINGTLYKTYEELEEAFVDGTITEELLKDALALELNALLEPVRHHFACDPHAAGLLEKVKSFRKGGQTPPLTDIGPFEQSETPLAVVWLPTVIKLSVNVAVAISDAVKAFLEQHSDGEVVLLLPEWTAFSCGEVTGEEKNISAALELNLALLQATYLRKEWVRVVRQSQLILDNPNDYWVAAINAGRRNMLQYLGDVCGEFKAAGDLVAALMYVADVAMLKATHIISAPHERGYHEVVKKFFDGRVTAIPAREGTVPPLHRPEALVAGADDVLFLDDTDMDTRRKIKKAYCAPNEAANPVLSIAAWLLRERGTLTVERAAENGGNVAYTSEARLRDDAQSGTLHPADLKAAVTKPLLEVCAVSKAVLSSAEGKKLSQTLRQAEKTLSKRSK
In words: Trypanosoma cruzi tyrosyl tRNA synthetase (TcYRS) _High Tyrosine SOP. Also: in the data most compounds retested in dose-response had high values. It is filed as functional. The conditions noted are these: 30 µM.

The target in experiment [10] is T5, Tyrosyl-tRNA synthetase, putative (Trypanosoma cruzi (strain CL Brener)). In words: Trypanosoma cruzi tyrosyl tRNA synthetase (TcYRS) SOP. It is filed as functional. The conditions noted are these: 30 µM.
The target of experiment [11] is Chromo domain-containing protein 1 (Saccharomyces cerevisiae (strain ATCC 204508 / S288c) (Baker's yeast)) (UniProt P32657). The experiment in a line: ScCHD-1 Enzyme Inhibition Assay. Also: in the data most compounds retested in dose-response had high values. It is filed as functional. Conditions: 30 µM.
Sequence of Chromo domain-containing protein 1 (Saccharomyces cerevisiae (strain ATCC 204508 / S288c) (Baker's yeast)) (P32657 whole entry, the tested form may be a part): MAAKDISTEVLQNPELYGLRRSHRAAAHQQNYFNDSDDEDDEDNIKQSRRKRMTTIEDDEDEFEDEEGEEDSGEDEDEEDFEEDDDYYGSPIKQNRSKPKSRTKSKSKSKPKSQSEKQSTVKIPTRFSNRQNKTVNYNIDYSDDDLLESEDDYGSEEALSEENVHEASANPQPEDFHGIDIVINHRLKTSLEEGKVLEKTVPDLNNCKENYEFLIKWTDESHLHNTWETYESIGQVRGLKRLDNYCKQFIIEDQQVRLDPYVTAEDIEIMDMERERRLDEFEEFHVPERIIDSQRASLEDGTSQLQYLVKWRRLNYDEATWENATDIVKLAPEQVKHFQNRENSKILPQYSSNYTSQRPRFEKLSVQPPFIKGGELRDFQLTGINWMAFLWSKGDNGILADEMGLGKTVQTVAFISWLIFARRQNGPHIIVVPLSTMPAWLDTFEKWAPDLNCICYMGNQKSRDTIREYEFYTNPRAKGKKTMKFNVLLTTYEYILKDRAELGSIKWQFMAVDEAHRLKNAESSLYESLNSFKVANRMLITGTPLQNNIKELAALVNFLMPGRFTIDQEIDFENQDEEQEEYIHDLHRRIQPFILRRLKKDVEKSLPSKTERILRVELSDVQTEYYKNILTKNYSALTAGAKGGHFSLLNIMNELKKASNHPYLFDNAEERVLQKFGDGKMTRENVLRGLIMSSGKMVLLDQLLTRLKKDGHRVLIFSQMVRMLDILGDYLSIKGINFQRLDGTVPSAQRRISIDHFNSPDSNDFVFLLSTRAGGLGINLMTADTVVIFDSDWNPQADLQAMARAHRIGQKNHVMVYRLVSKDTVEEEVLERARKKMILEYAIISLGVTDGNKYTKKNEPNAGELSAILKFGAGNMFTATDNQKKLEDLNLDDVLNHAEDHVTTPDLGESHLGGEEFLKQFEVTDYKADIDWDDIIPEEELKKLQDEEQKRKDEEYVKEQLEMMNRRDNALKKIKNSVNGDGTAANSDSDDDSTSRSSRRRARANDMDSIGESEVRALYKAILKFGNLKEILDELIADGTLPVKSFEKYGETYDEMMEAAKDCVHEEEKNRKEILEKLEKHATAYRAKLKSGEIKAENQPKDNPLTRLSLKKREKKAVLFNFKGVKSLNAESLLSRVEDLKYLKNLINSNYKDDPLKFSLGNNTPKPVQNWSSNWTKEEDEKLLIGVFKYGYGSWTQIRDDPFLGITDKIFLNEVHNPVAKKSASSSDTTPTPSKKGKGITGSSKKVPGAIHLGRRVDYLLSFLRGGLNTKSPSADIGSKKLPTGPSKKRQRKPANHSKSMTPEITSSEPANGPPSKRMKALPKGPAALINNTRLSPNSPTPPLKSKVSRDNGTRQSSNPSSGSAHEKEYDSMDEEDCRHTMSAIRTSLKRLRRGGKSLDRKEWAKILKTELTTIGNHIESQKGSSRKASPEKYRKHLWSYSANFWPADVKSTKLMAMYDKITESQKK

Sequence of Sialic acid-binding Ig-like lectin 9 (Homo sapiens) (Q9Y336 whole entry): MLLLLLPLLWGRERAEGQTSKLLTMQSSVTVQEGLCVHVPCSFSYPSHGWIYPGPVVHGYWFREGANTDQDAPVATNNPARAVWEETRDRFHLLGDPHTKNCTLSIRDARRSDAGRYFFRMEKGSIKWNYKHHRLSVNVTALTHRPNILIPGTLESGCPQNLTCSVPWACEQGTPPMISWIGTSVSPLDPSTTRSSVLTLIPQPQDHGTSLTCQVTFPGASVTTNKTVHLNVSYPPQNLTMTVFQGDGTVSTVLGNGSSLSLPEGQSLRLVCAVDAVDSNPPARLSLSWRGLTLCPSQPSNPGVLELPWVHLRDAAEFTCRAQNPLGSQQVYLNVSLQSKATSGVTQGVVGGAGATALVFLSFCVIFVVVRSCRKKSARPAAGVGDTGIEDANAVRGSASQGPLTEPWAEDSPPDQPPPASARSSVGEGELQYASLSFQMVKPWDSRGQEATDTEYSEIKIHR
Sequence of Protein translocase subunit SecA (Escherichia coli (strain K12)) (P10408 whole entry): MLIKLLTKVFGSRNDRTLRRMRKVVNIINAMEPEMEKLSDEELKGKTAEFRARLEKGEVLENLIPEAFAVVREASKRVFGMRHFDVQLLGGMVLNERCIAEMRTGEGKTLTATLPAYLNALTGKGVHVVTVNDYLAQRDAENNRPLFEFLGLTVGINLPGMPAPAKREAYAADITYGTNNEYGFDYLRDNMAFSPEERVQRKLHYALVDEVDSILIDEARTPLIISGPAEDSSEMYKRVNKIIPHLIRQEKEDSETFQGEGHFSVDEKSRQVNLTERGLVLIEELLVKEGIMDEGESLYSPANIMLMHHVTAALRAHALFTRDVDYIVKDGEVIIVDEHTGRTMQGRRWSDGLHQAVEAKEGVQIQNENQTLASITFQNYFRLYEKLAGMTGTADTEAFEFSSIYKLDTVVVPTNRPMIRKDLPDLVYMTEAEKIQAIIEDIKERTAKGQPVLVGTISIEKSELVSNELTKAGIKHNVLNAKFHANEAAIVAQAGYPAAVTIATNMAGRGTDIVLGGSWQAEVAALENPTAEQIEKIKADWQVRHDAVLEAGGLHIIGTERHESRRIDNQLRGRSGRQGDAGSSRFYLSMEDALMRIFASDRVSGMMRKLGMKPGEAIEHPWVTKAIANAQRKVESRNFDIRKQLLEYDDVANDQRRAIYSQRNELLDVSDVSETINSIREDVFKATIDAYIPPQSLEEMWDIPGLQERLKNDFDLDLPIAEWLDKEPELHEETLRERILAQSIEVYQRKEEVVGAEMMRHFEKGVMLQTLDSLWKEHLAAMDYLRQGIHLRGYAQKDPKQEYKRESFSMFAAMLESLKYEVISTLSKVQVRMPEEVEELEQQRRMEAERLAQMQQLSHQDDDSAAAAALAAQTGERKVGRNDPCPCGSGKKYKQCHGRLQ

As to `O=C([C@H]1C[C@H]2OCC[C@H]2N(Cc2cccnc2)C1)N1CCCO1`, the Percent Effect in [1] was -1.59%; in experiment [2], 10.8%; in experiment [3], 5.55%; in experiment [4], 3.09%; in experiment [5], -7.38%; in the experiment with Trypanosoma cruzi, -0.489%. Besides, the Percent Effect in experiment [6] is 20.1%; in [7], 27.7%; in the experiment filed under Homo sapiens, 14.1%; in experiment [8], -7.24%; in experiment [9], 13%; in [10], 15.4%. Also, the Percent Effect in [11] was 3.21%.

In the case of `O[C@@]1(c2ccccn2)CC[C@H]2CN(Cc3cccc(Cl)c3Cl)C[C@H]21`, the Percent Effect in experiment [1] was -3.54%; in experiment [2], 1.35%; in experiment [3], -0.73%; in experiment [4], 14.3%; in experiment [5] it was -0.828%; with Trypanosoma cruzi it was -3.95%. Besides, the Percent Effect in [6] is -1.62%; in experiment [7], -0.468%; in the experiment listed under Homo sapiens, 25.8%; in experiment [8], 23.9%; in experiment [9], 2.15%; in [10], 6.49%. Also, in experiment [11], the Percent Effect is -8.09%.

Turning to `CCc1nc(CNC(C)Cn2cccn2)cs1` (stereo not given), the Percent Effect was -1.58% in [1]; 13.5% in experiment [2]; 5.32% in experiment [3]; -19.1% in experiment [4]; 12.1% in experiment [5]; 2.36% with Trypanosoma cruzi. Moreover, the Percent Effect is -12% in experiment [6]; 9.73% in [7]; 14.4% in the experiment listed under Homo sapiens; 9.22% in experiment [8]; 12.3% in [9]; 30.9% in experiment [10]. Also, the Percent Effect in experiment [11] was -13.1%.

`O=C(Cc1ccc(O)c(Cl)c1)N1CCN(CC2CC2)[C@@H]2CS(=O)(=O)C[C@@H]21`: the Percent Effect in [1] was -7.75%; in experiment [2], -1.39%; in experiment [3], 4.65%; in [4] it was -2.21%; in [5], 15.8%; in the experiment on Trypanosoma cruzi, -1.46%. In addition, the Percent Effect in experiment [6] is 0%; in [7], 7.54%; in the experiment listed under Homo sapiens, -5.81%; in experiment [8], -19.1%; in [9] it was -2.1%; in experiment [10] it was -2.56%. The Percent Effect in experiment [11] was -1.95%.

As to `CN(C)C(=O)COC[C@H]1CC[C@@H]2[C@@H](CCN2Cc2ccccn2)O1`, the Percent Effect is 1.44% in experiment [1]; 2.7% in [2]; -8.07% in experiment [3]; -3.81% in [4]; 1.03% in experiment [5]; 4.1% with Trypanosoma cruzi. In addition, the Percent Effect was 2.5% in experiment [6]; 8.88% in [7]; -3.32% in the experiment filed under Homo sapiens; -6.42% in experiment [8]; -14.8% in experiment [9]; 3.66% in [10]. The Percent Effect in experiment [11] was -2.81%.
